The results in this text go back to PubChem BioAssay AID1053206 (Broad Institute, 2014).

A number with no mark means an inactive call.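 The calls were made as follows: active = compounds lowering delta-delta-Ct, meaning more Pax4 mRNA, with half-max potency at most twice the top tested dose; inconclusive = flat fit dropping 30 to 70 percent, or unreliable fit; inactive = the rest.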

The nature of this test: Pax4 mRNA induction in alpha cells – mouse alpha TC1 cells, RT-qPCR, cherry-picks, dose response (AID 1053206). As to conditions: 6 days, active compounds read low; at 19.5 µM unless noted.
On to `COc1cc(CN2C[C@@H]3N[C@H](C2)C3c2ccc(-c3ccc(C#N)cc3)cc2)cc(OC)c1` (stereo partly drawn), for which the max activity (delta-delta-Ct) was -0.065%. `CNC[C@@H]1Oc2cc(C#Cc3ccccc3OC)ccc2S(=O)(=O)N([C@H](C)CO)C[C@H]1C`: the max activity (delta-delta-Ct) is -0.002% [at 0.6 µM]. For `CO[C@@H](CN(C)Cc1cc(F)ccc1F)[C@@H](C)CN(C(=O)Nc1ccc(C(F)(F)F)cc1)[C@H](C)CO` the value was -0.501% [at 10 µM].

Take `C(=C\c1ccc(C2[C@@H]3CN(Cc4ccc5c(c4)OCO5)C[C@H]2N3)cc1)/c1ccccc1` (stereo partly drawn): the max activity (delta-delta-Ct) was -0.457%.

In the case of `COc1ccc2c3c(n(C)c2c1)[C@@H](CO)N(CC1CC1)CC31CN(C(=O)c2ccc3c(c2)OCO3)C1`, the max activity (delta-delta-Ct) was -0.004% [at 0.038 µM]. On to `Cc1ccccc1S(=O)(=O)N1C[C@@H]2N[C@H](C1)C2c1ccc(-c2cccc(C#N)c2)cc1` (stereo partly drawn), for which the max activity (delta-delta-Ct) is -0.001% [at 2.6 µM].

For the compound `C[C@@H]1CN([C@@H](C)CO)C(=O)Cc2cc(NC(=O)C3CCCCC3)ccc2O[C@@H]1CN(C)Cc1ccc(Cl)c(Cl)c1`, the max activity (delta-delta-Ct) is -0.143% [at 1.2 µM]. Consider `N#Cc1cccc(-c2ccc(C3[C@@H]4CN(C(=O)Nc5ccc(C(F)(F)F)cc5)C[C@H]3N4)cc2)c1` (stereo partly drawn), for which the max activity (delta-delta-Ct) was -0.156%. For the compound `Cc1cccc(-c2ccc(C3[C@@H]4CN(Cc5cccc(F)c5)C[C@H]3N4)cc2)c1` (stereo partly drawn), the max activity (delta-delta-Ct) is -2.82%. Turning to `C[C@H](CO)N1C[C@H](C)[C@@H](CN(C)Cc2ccccc2)Oc2c(NC(=O)Cc3cn(C)c4ccccc34)cccc2C1=O`, the max activity (delta-delta-Ct) is -0.003% [at 10 µM]. With `C/C=C/c1ccc([C@H]2[C@@H](CO)N3C(=O)CN(Cc4ccc(F)cc4)C[C@@H]23)cc1`, the max activity (delta-delta-Ct) is -0.008% [at 0.16 µM].

In the case of `COc1ccc(S(=O)(=O)Nc2ccc3c(c2)CC(=O)N([C@H](C)CO)C[C@H](C)[C@H](CN(C)Cc2ccc(C(=O)Nc4ccccc4N)cc2)O3)cc1`, the max activity (delta-delta-Ct) was -0.17%.

With `COc1cccc(-c2cccc(-c3nc(C(=O)Nc4ccc(-c5ccccc5)cc4)cc4c3[C@@H](CCO)N(S(=O)C(C)(C)C)C4)c2)c1` (stereo partly drawn), the max activity (delta-delta-Ct) was -0.152%. For the compound `C/C=C/c1ccc(C2[C@@H]3CN(C(=O)Nc4ccc(C(F)(F)F)cc4)C[C@H]2N3)cc1` (stereo partly drawn), the max activity (delta-delta-Ct) was -0.019%. On to `O=S(=O)(c1ccc(F)cc1)N1C[C@@H]2N[C@H](C1)C2c1ccc(/C=C/c2ccccc2)cc1` (stereo partly drawn), for which the max activity (delta-delta-Ct) was -0.01% [at 10 µM]. To `CN(C)C(=O)c1cccc(-c2ccc(C3[C@@H]4CN(Cc5ccccc5F)C[C@H]3N4)cc2)c1` (stereo partly drawn) belongs 0.001% [at 5 µM]; to `C[C@H]1CNC(=O)[C@@H](Cc2ccc(C(F)(F)F)cc2)CCn2nncc2COC1`, 0.001% [at 0.16 µM]; to `Fc1cccc(CN2C[C@@H]3N[C@H](C2)C3c2ccc(/C=C/c3ccccc3)cc2)c1` (stereo partly drawn), -3.37% [at 21 µM].
